The list is not random: actives were taken first. Their share in the collection is about 0.98%.
Mtb betalactam = beta-lactam sensitization of Mtb H37Rv; M. tuberculosis H37Rv growth with meropenem, percent inhibition; 330,000 tested, 0.27% active; inhibition, % at 25 µM; call rule not given here;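 also: growth measured after seven days incubation then overnight dye step; 0% = bacteria only wells and 100% = bacteria with antibiotic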
Rv3671c protease = Rv3671c (M. tuberculosis) protease inhibition | P9WHR9 | inhibition, % at 5.96 µM | 320,000 tested, 0.048% active | AID 2606; in the data active = inhibition above about 38%;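 also: extracellular domain of Rv3671c used as enzyme; 0% = enzyme with DMSO and 100% = no enzyme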
Mtb UGM inh = inhibitors of M. tuberculosis UDP-galactopyranose mutase. P9WIQ1. purified UGM, fluorescence polarization probe displacement. inhibition, % at 10 µM. 320,000 tested, 0.06% active; in the data active = inhibition above about 10%, passing the limit was not always enough; inconclusive = no clear call, values can overlap the other calls
Target sequence (P9WIQ1 whole entry, looked up): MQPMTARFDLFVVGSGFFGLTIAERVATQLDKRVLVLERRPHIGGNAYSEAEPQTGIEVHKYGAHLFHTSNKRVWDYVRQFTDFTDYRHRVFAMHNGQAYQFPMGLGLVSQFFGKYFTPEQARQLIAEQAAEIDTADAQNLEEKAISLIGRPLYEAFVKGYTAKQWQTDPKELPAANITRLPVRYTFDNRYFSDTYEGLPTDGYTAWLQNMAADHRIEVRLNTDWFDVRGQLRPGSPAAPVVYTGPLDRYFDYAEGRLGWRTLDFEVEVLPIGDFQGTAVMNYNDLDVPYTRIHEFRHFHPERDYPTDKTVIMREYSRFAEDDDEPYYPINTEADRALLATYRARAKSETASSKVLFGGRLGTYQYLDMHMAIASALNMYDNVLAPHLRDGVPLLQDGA
Y pestis TopoI = inhibitors of Yersinia pestis topoisomerase I | Y. pestis Topo-I cleavage product accumulation, plate reader | activity, % at 10 µM | 360,000 tested, 0.064% active; in the data active = activity above about 50%, passing the limit was not always enough; inconclusive = no clear call, values can overlap the other calls
PfHsp40 rescue = rescue of PfHsp40-mediated yeast toxicity. growth rescue, % at 12.5 µM. 340,000 tested, 0.68% active. S. cerevisiae expressing PfHsp40, growth rescue, ATP luminescence. AID 504582; in the data active = growth rescue above about 28%, passing the limit was not always enough; inconclusive = no clear call, values can overlap the other calls;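 also: yeast W303a lacking pdr1 and pdr3 grown in galactose medium; growth measured after three days at 30 °C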
FadD28 binding = inhibitors of Mycobacterium tuberculosis FadD28 bisubstrate binding | FadD28 bisubstrate probe binding, fluorescence polarization | inhibition, % at 12.5 µM | 360,000 tested, 0.22% active; in the data active = inhibition above about 8.5%, passing the limit was not always enough; inconclusive = no clear call, values can overlap the other calls
* hit, by the source's call; ? = inconclusive; . = not tested or not shown; ! = not confirmed by another sample.

SMILES	Mtb betalactam	Rv3671c protease	Mtb UGM inh	Y pestis TopoI	PfHsp40 rescue	FadD28 binding
O=C(Nc1ccc([N+](=O)[O-])cc1)Nc1ccc(OC(F)F)c(Cl)c1	100	-500	-2	-15	0	13*
O=C(NC(=S)NCc1nc2ccccc2[nH]1)c1ccccc1F	8	-5	-2	-9	0	8.9*
Cc1onc(-c2c(Cl)cccc2Cl)c1C(=O)N/N=C(\N)COc1ccc(Cl)cc1	6	9	-3	-4	599*	-2
NS(=O)(=O)c1ccc(N=Nc2ccc(O)c3ncccc23)cc1	10	4	-1	-6	0	-3
Cc1cccc(NC(=S)N(C)Cc2cn(C)c3ccccc23)c1	2	2	-1	1	0	2
COc1ccccc1C1CCN(C(=O)c2ccc(Cl)cc2)CC1	16	-15	-1	6	199*	-1
O=C(O)/C=C\C(=O)Nc1ccccc1F	1	-4	.	1	37*	-2
O=c1c2ccccc2nc2n1CCc1ccc(Br)cc1-2	.	.	.	.	.	0
CCCC1COC(Cn2cncn2)(c2ccc(C)cc2)O1 (configuration not stated)	0	2	3	3	132*	-2
O=[N+]([O-])c1ccccc1N=Nc1ccc(O)cc1	56	-3	2	-12	12	0
Cc1cc(C)c(OCC(=O)Nc2nc(-c3ccccn3)cs2)c(C)c1	92	-7	3	-9	313*	-3
Cc1ccc(SCc2cc(=O)[nH]c(Nc3nc(C)c4ccccc4n3)n2)cc1	-8	-9	1	-1	1	-2
COc1ccc2[nH]c3c(c2c1)CCN1C(=O)N([C@@H](C)C(=O)NCc2ccc(F)cc2)C(=O)[C@]31C	-5	-1	1	10	0	-3
C/C=C1\NC(=O)[C@H](C)NC(=O)[C@@H](NC(=O)[C@H](Cc2ccc(O)cc2)NC(=O)[C@@H](NC(=O)/C(C)=C/C)C(C)C)[C@@H](C)OC(=O)[C@H](CCCc2ccc(O)cc2)NC(=O)[C@@H](CCC(=O)OC)NC1=O	.	.	.	.	.	-3
CCCCCCCCCCOC(=O)Cn1c(COc2ccc(OC)cc2)[n+](C)c2ccccc21	78	-8	1	-14	383*!	-27
Cc1cccc(OCC(=O)N(C)CC(=O)Nc2cccc(F)c2)c1C	-3	-2	-1	-5	2	-4
CCOC(=O)c1ccc2c(c1)C1C=CCC1C(C(=O)O)N2 (configuration not stated)	9	31	7	.	.	.
CC(=O)Nc1ccc(-c2ccnc3c2CC(C)(C(=O)NCc2cccc(Cl)c2)O3)cc1 (configuration not stated)	.	.	.	8	.	-4
CC(=NNC(=S)N1CC2CCC(CC2)C1)c1ccncn1	.	.	.	13	98*	-1
c1ccc2c(N3CCOCC3)nc(-c3ccncc3)nc2c1	54	1	-1	-5	1	-4
COc1ccc(NC(=O)c2ccccc2-c2ccccc2C(=O)O)cc1	45	-3	1	2	0	-2
CCCN1CCCC[C@H]1C(=O)Nc1c(C)cccc1C	-4	-5	0	7	43*	-1
COc1cc(NCCCC(C)N)c2ncccc2c1 (configuration not stated)	.	.	.	-20	0	8.7*
CCC1CCCCN1CCCNC(=O)c1cn(C)c2ccc(S(=O)(=O)N3CCOCC3)cc2c1=O (configuration not stated)	-10	-5	1	-2	1	1
CC1(C(=O)Nc2cccc3ccccc23)CCN1C(=O)Cc1ccccc1Cl (configuration not stated)	.	.	.	28	.	-4
SMILES	Mtb betalactam	Rv3671c protease	Mtb UGM inh	Y pestis TopoI	PfHsp40 rescue	FadD28 binding
COc1ccc2c(n1)Sc1nc3ccccc3nc1N2	10	2	-1	-3	336*	2
COc1ccc(NC(=O)COC(=O)C2CCCN2C(=O)OC(C)(C)C)cc1Cl (configuration not stated)	.	.	.	-11	.	-3
Cc1cc(NC(=S)N(Cc2ccc(Cl)cc2)Cc2ccc(C(=O)O)cc2)ccc1Cl	4	-9	2	-11	?	2
Cc1ccc(CN2C(=O)CCC2C(=O)NC(C)C)cc1 (configuration not stated)	3	9	2	3	78*	1
CC(C)Nc1ccc(Nc2ccnc3cc4ccccc4cc23)cc1	94	13	1	-10	-1	-2
CCCCCCCCCCCC(=O)c1c(O)cccc1O	-5	-8	2	-5	165*	1
COc1ccccc1NC(=S)NNC(=O)c1ccccc1	12	-3	2	1	29*	-1
COc1cccc(C(=O)Nc2sc(C(C)C)cc2C(N)=O)c1OC	98	-27	5	7	604*	-2
CCc1nc2c(OCc3c(C)noc3C)cccn2c1N(C=O)Cc1ccc(OC)cc1	.	.	.	7	.	-4
N#Cc1c(Cl)nsc1NC(=O)c1ccccc1	-1	-19	0	11	217*	-1
O=C(CN1C(=O)NC2(CCc3ccccc32)C1=O)c1ccc(Br)cc1 (configuration not stated)	-8	1	1	5	3	3
O=C1CC(N2CCCc3ccccc32)C(=O)N1c1ccccc1 (configuration not stated)	-7	6	4	-2	-1	-1
Cc1ccc(-n2c(O)c(C=Nc3ccccc3N)c(=O)[nH]c2=O)cc1C	-3	-6	0	6	40*	-2
COc1cc(NS(=O)(=O)c2ccc(C)cc2)c2ncccc2c1	20	-8	0	20	542*	-7
CCN(CC)C(=O)c1ccc2c(c1)C1C=CCC1C(C(=O)O)N2 (configuration not stated)	3	.	3	4	2	12*
O=C(CCN1C(=O)/C(=C/c2ccco2)SC1=S)Nc1ccc(C(=O)O)c(O)c1	27	-19	1	-15	15	11*
CSc1ccccc1NC(=O)COC(=O)c1ccccc1Cc1ccccc1	-1	-12	0	62*	6	0
CCOC(=O)c1c(-c2ccc(F)cc2)csc1NC(=O)c1c(-c2ccccc2)noc1C	-10	-4	1	8	32*	-1
CCCCCCCn1c(=O)c(C(=O)OC)c(N)c2ccccc21	-1	-12	-2	2	245*	-8
CCOC(=O)C1=C[C@@H](CC)N(S(=O)(=O)c2ccc([N+](=O)[O-])cc2)[C@H]1c1ccccc1	.	.	.	.	.	-3
FC(F)(F)c1cccc(Sc2cc(C(F)(F)F)nc(-c3ccccn3)n2)c1	2	-3	0	2	-2	1
COc1cc(S(=O)(=O)NC2CCCCC2)ccc1Cl	-14	-6	2	-4	91*	-1
N/C(=N\OC(=O)CCCOc1ccc(Cl)cc1Cl)c1ccccn1	10	5	1	39	2	0
Cc1cccc(NC(=S)NC(C)CCc2ccccc2)c1 (configuration not stated)	-4	-3	2	2	96*	-3
O=c1c(Cl)c(Cl)cnn1Cc1nnc(-c2ccc(Cl)cc2)o1	.	.	.	8	236*	-3
CN(C)S(=O)(=O)c1cc(NC(=O)CSc2cccc[n+]2[O-])ccc1Cl	1	-9	2	-1	0	0

Screening data: PubChem, several laboratories
